RORgamma inh – blocks mouse ROR gamma transcriptional activity; P51450; Drosophila S2 Gal4-RORgamma UAS-luciferase reporter, 20 h; Potency, µM (top dose mostly 53.6 µM), inactives show at the top dose activity change, negative = inhibition, most hits filed as inhibitors; 5.4% of 310,000 active; AID 2551; also: nearly all actives have a fitted effect of over 60% in size
Target sequence (P51450 whole entry, looked up, the tested form may be a part): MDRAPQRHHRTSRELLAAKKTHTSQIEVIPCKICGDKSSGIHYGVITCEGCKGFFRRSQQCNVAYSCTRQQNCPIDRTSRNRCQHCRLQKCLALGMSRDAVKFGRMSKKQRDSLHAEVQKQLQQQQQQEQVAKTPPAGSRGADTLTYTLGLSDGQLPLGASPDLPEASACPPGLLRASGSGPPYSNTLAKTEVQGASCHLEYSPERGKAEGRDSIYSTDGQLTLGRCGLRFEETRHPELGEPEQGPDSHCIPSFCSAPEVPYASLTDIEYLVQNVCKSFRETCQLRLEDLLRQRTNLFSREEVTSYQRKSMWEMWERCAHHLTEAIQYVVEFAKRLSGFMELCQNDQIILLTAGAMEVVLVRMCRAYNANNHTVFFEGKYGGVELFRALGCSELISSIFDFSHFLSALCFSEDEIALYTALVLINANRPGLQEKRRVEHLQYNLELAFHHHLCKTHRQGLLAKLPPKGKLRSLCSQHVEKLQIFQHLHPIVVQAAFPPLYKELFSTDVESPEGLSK
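Schneider cells (Drosophila), stable Gal4 DBD–ROR gamma + UAS-luc; 1 hr cmpd preincubation; Cu2+ induction 700 uM final; 20 hr ambient; luminescence.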
VP16 counter – counter-screen for ROR gamma inhibitors: Gal4-VP16 reporter; Drosophila S2 Gal4-VP16 UAS-luciferase, luminescence, 20 h; 3.5% of 310,000 active; Potency, µM (series often up to 53.6 µM), inactives show top-dose activity, negative = inhibition, hits mostly inhibitors;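 also: Gal4-VP16 expression switched on by copper sulfate through the metallothionein promoter; nearly all actives have a fitted effect of over 50% in size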
ELG1 DNA repair – ELG1-dependent DNA repair inhibition; HEK293T ELG1-luciferase reporter, luminescence, 16 h; DNA damage induced by 5-fluorouridine; Potency, µM (titrated, usually from 46.1 µM), for the others: at the highest dose activity change, negative = inhibition, most hits filed as inhibitors; 2.3% of 330,000 active; also: nearly all actives have a fitted effect of over 55% in size
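Step one: seed 2,000 cells per well. Step two: pin-transfer compound or DMSO alongside 5-fluorouridine. Step three: incubate 16 hr, 37 °C, 5% CO2. Step four: add ONE-Glo, wait 30 min, read luminescence.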
ALOX12 inh – blocks human arachidonate 12S-lipoxygenase; purified 12hLO, xylenol orange hydroperoxide absorbance; Potency, µM (doses to about 108 µM), for inactives: top-dose activity change, negative = inhibition, most hits filed as inhibitors; AID 1671190; 1.1% of 580,000 active; P18054
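Purified human 12hLO at 150 nM in 25 mM Hepes, 0.01% Triton X-100, pH 7.0, preincubated 15 min at room temperature with compound. Reaction started with 40 uM arachidonic acid, 30 min at room temperature. Hydroperoxide measured by Fe-xylenol orange, 573/405 nm absorbance ratio.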
DT40 TDP1 CPT – growth inhibition of DT40 Tdp1-/-;hTDP1 cells with camptothecin (screen for TDP1 inhibitors); chicken DT40 Tdp1-/-;hTDP1 cells + 20 nM CPT, ATP luminescence, 48 h; Potency, µM (titrated, usually from 46.2 µM), for inactives: at the highest dose activity change, negative = growth inhibition, usual class: inhibitors; 12% of 420,000 active; AID 686979; also: nearly all actives have a fitted effect of over 55% in size
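Chicken DT40 Tdp1-/- cells complemented with human TDP1, 400 cells/well, exposed to compounds plus 20 nM camptothecin for at least 48 h at 37 C; viability read as ATP content by CellTiter-Glo luminescence.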
TDP1 cell noCPT – qHTS for Inhibitors of human tyrosyl-DNA phosphodiesterase 1 (TDP1): qHTS in cells in absence of CPT; DT40 Tdp1-/- hTDP1 cells, no CPT, ATP luminescence, 48 h; Potency, µM (titrated, usually from 46.2 µM), without a hit: at the top dose activity change, negative = growth inhibition, actives largely listed as inhibitors; 15% of 420,000 active; AID 686978, 2013; also: nearly all actives have a fitted effect of over 55% in size
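Compound effects on proliferation are scored in DT40 Tdp1-/-;hTDP1 cells in the absence of CPT. ATP levels (CellTiter-Glo luminescence) are recorded after a ≥48 hr, 37 °C incubation.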
Starred values were filed as active, the others as inactive; ? = inconclusive; / = not tested or not shown; [ ] = remark or other dose. In the library only some 15% were active in any assay of this set; here they are far more common. Calls follow the shape of the dose curve; as a rule, active = well fitted curve in the direction sought with a large enough effect; inconclusive = small, poorly fitted or top-dose-only effect, or another doubt; inactive = no such curve, though single readings can be large; an effect the other way counts as inactive or inconclusive. % is scaled to controls: 0 for no effect and ±100 for the full control effect; potency is read from the fitted curve at half-maximal effect.

SMILES	RORgamma inh	VP16 counter	ELG1 DNA repair	ALOX12 inh	DT40 TDP1 CPT	TDP1 cell noCPT
CCN1C(=O)/C(=C2/C=Cc3cc(C)ccc3N2CC)N(C)C1=S	13µM*	?	-19%	-12%	23µM*	21µM*
COc1ccc(-n2c(=O)c(C)nc3cnc(Nc4cccc(OC)c4)nc32)cc1	26%	-2%	/	26%	23µM*	18µM*
COc1cccc2c3cccc(OC)c3c3[nH]cnc3c12	/	/	/	-8%	?	7.3µM*
COCC(=O)N1CCCN(CCc2ccccc2)c2ccccc21	/	/	/	16%	/	/
CC(C)Oc1ccccc1/C=N/NC(=O)C1CC1	/	/	/	124%	26%	8%
COc1ccc(C/C(C)=N/NC(=S)Nc2ccc(C)c(C)c2)cc1	?	10µM*	?	?	16µM*	16µM*
Cc1ccccc1C(=O)O/N=C/c1c(N2CCOCC2)n(C)c2ccccc12	1µM*	2.8µM*	?	5%	1.5µM*	1.3µM*
COc1ccc(-c2c3c(=O)n(C)c(=O)n(C)c3c3n2-c2ccccc2NC3c2ccc(O)cc2O)cc1 (centres undefined)	/	/	/	-20%	16µM*	16µM*
O=C(N/N=C/c1ccco1)c1ccccc1OCc1ccc(Br)cc1	-20%	-16%	?	-15%	21µM*	23µM*
Cc1ccc(O)c(CNc2cccc3cccnc23)c1	-3%	-6%	-9%	-15%	?	?
COCCNC(=O)C[C@@H]1C[C@@H](C(C)C)[C@H](CNC(=O)C2CC2)C=C1C	/	/	/	38%[176 µM]	/	/
O=C1OC[C@@H]2CCCN2C(=O)[C@H](CC(=O)N(CCO)Cc2ccccc2)C/C=C\CC[C@H]1Cc1ccc(F)cc1	/	/	-16%	14%	23µM*	?
O=C(CCCCn1c(=O)c2ccccc2n(Cc2ccccc2F)c1=O)NCc1ccccc1Cl	/	/	/	?	8.2µM*	5.2µM*
Cc1nnc(N2CCCC(C(=O)Nc3cccc(C(F)(F)F)c3)C2)c2nn(-c3ccccc3)c(C)c12 (centres undefined)	/	/	/	-7%	?	21µM*
COc1ccc(NC(=O)Nc2cc(-c3cn4cccnc4n3)ccc2OC)cc1	/	/	/	-20%	/	/
COCCNC(=O)[C@@H]1C[C@H](Oc2cccnc2)CN1C(=O)c1ocnc1C	/	/	/	29%	/	/
C=CCN1CCN(C(c2cccc(OC)c2OC)c2nnnn2CCC(C)C)CC1 (centres undefined)	-1%	1%	3%	-16%	26µM*	23µM*
CCOc1ccc(CCN2CN(CC)CNC2=S)cc1OCC	13µM*	?	16%	-7%	-18%	21µM*
Cn1c(=O)oc2cc(S(=O)(=O)Nc3ccc(Cl)cc3)ccc21	?	-5%	-16%	?	-27%	-24%
Cc1ccc(NS(=O)(=O)c2cccc(C(=O)NC3CCN(Cc4ccccc4)CC3)c2)c(C)c1	/	/	/	45%	9.2µM*	?
O=C(Nc1ccc(C(=O)N2CCN(c3ccncc3)CC2)cc1)c1ccc(Br)o1	/	/	/	-11%	-18%	?
CCCCNC(=S)N=Nc1c(O)[nH]c2ccccc12	2.2µM*	5.6µM*	-6%	4%	?	10µM*
Cc1ccc(C2Nc3ccccc3-n3c(-c4ccccc4)c4c(=O)n(C)c(=O)n(C)c4c32)cc1 (centres undefined)	/	/	/	-17%	?	?
Cc1ccc(C(=O)N2CCN(c3ccc(C(F)(F)F)cn3)CC2)cc1	?	-8%	6%	2%	-28%	?
COc1ccc(S(=O)(=O)c2ccc(OC)cc2)cc1	10%	-1%	-11%	0%	?	-28%
SMILES	RORgamma inh	VP16 counter	ELG1 DNA repair	ALOX12 inh	DT40 TDP1 CPT	TDP1 cell noCPT
CCCN1CCC(=O)N(C(CSc2ccc(C)cc2)CC(C)C)CC1 (centres undefined)	38%	-1%	/	/	/	/
Cc1ccc2nc(C(C)(C)C)c(Cc3cccc(Cl)c3)n2c1	/	/	/	?	16µM*	18µM*
Cc1ccc(C)c(Cn2c(=O)n(CCCCC(=O)NCc3ccccc3Cl)c(=O)c3ccccc32)c1	/	/	/	0%	7.3µM*	7.3µM*
Cc1cccc(C)c1N1CCN(CCn2c(=S)[nH]c3ccccc3c2=O)CC1	10µM*	?	4%	13%	?	-26%
CCN(CC(=O)Nc1ccccc1OC)C(=O)c1ccc(N(C)S(=O)(=O)c2ccc(C)cc2)cc1	/	/	16µM*	8%	15µM*	16µM*
COC(=O)c1ccc(Oc2coc3cc(OC(=O)c4cccs4)ccc3c2=O)cc1	/	/	/	-4%	/	/
CCOC(=O)c1c(C)[nH]c(C)c1C(=O)CN1C(=O)NC(CC(C)C)C1=O (centres undefined)	4%	-3%	1%	/	10µM*	?
O=C(Nc1ccc(N2CCCC2)cc1)c1ccc(Cl)cc1Cl	15%	24%	?	3%	0%	-5%
CC(NC(=O)CCc1c[nH]c2ccccc12)c1ccccc1 (centres undefined)	1%	5%	-2%	0%	-20%	9%
O=C(COC(=O)c1cc(-c2cccc(Br)c2)nc2ccccc12)NCC1CCCO1 (centres undefined)	36%	-3%	16%	-2%	0.016µM*	-17%
CC(=O)c1ccc(N2CCN(C(=O)C3CCN(S(=O)(=O)c4ccc(Br)s4)CC3)CC2)cc1	/	/	/	-12%	?	16µM*
COc1cc(CNC(=O)c2nc(C(O)c3ccccn3)oc2C)cc(OC)c1 (centres undefined)	/	/	/	1%[176 µM]	/	/
COCCN(Cc1nc2ccccc2c(=O)[nH]1)C(=O)c1cccc(S(=O)(=O)N2CCCC2)c1	/	/	-10%	5%	?	-4%
Cc1cccc(N2C(N)=C(C#N)C(C#N)(C#N)C2c2ccccc2)c1 (centres undefined)	2%	-8%	/	?	21µM*	10µM*
O=C(c1ccc(N2C(=O)c3ccccc3C2=O)cc1)N1CCN(S(=O)(=O)c2ccccc2F)CC1	/	/	/	26%	-2%	-28%
Cc1ccccc1CNC(=O)C1(c2ccc(NS(C)(=O)=O)cc2)CCCCC1	/	/	/	45%	/	/
Cc1ccc(Nc2cccccc2=O)cc1	?	12%	?	-19%	21µM*	?
Cn1cccc1/C=N/NC(=O)c1sc2ccccc2c1Cl	0.45µM*	3.2µM*	?	5%	-7%	-29%

High-throughput results deposited in PubChem by National Center for Advancing Translational Sciences (NCATS).
